Cruzain Triton = inhibitors of Trypanosoma cruzi cruzain with detergent; P25779; Potency, µM, for the others: max response, negative = inhibition, usual class: inhibitors; actives 0.43% (n = 200,000); purified cruzain, Z-FR-AMC fluorescence, 0.01% Triton;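 note: plate controls were neutral wells for no effect and buffer without enzyme for full effect; nearly all actives have a fitted effect of over 40% in size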
Target sequence (P25779 123-467 limits assumed): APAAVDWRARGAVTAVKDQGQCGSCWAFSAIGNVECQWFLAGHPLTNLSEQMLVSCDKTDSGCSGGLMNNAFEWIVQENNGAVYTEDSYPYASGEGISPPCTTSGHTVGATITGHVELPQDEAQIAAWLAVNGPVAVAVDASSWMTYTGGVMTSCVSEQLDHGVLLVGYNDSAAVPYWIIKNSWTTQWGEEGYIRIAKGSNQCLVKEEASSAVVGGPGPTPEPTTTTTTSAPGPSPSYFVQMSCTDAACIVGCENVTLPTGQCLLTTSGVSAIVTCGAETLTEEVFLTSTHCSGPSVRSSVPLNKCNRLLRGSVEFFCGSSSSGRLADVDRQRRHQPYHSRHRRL
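Sodium acetate buffer (100 mM, pH 5.5) containing 5 mM DTT and 0.01% Triton X-100 hosted 1.5 nM cruzain and test compound for 15 min at room temperature. Cleavage of 2 uM Z-FR-AMC was then tracked by fluorescence.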
Cruzain noTriton = inhibitors of Trypanosoma cruzi cruzain without detergent. P25779. purified cruzain, Z-FR-AMC fluorescence, no detergent. actives 2.3% (n = 200,000). Potency, µM, for inactives: max response, negative = inhibition, most hits filed as inhibitors;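 note: plate controls were enzyme without inhibitor for no effect and buffer without enzyme for full effect; nearly all actives have a fitted effect of over 40% in size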
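Purified cruzain at 1.5 nM, pre-incubated 15 min with compound at room temperature in 100 mM sodium acetate pH 5.5, 5 mM DTT, 0.00005% Triton X-100. Reaction started with 2 uM Z-FR-AMC; AMC fluorescence increase over 60 s gives rate.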
* = called active by the depositor; ? = inconclusive; ! = a repeat was not active. Shown are actives, neighbours in structure and some others; about 2.6% of the full set was active somewhere. Calls come from the whole dose curve; as a rule, active = well fitted curve in the direction sought with a large enough effect; inconclusive = small, poorly fitted or top-dose-only effect, or another doubt; inactive = no such curve, though single readings can be large; an effect the other way counts as inactive or inconclusive. Potency is the fitted concentration of half-maximal effect.

SMILES	Cruzain Triton	Cruzain noTriton
Cc1cccc(-c2nnc(NC(=O)c3cccs3)s2)c1	0%	16µM*
COc1cc(/C=N/N=C(/N)c2nonc2N)cc(Br)c1OCc1ccccc1C	3%	-25%
O=C(CCN1CCc2ccccc21)c1ccc2c(c1)OCCO2	-2%	7.9µM*
CCOc1ccc(CNC(=O)CCn2c(=O)c3cccn3c3ccc(F)cc32)cc1	-1%	14%
COc1cccc(/C=C/C(=O)OCC(=O)c2cc(C)n(CC3CCCO3)c2C)c1OC (stereo not drawn)	-6%	13%
CCC1=Nc2cc(C(=O)NCc3ccccc3Cl)ccc2Sc2ccc(C)cc21	-3%	?
COc1ccc(/C=N/NC(=O)c2nn(-c3ccc(C)c(C)c3)c(=O)c3ccccc23)cc1	-6%	-11%
Cc1ccc(Cl)cc1N1CCN(C(=O)CCCn2c(=O)[nH]c3ccc(Br)cc3c2=O)CC1	-4%	-3%
CCOc1ccc(CCNC(=O)c2cnc3c(-c4ccc(F)cc4)c(C)nn3c2C)cc1	1%	-1%
COc1ccc(C)cc1NC(=O)C(OC(=O)c1ccc([N+](=O)[O-])o1)c1ccccc1 (stereo not drawn)	-8%	?
O=C1C(Nc2ccccc2)=C(N2CCCCC2)C(=O)c2ccccc21	-12%	-22%
Cc1ccc(C(=O)NCC(=O)OC(C)C(=O)NCCC2=CCCCC2)cc1C (stereo not drawn)	22µM*	?
O=C(NCCc1ccccc1Cl)C1CCN(c2nc3ccccc3nc2C(F)(F)F)CC1	2%	3%
CCCCSc1nnc2c(n1)OC(c1ccc(Br)s1)Nc1ccccc1-2 (stereo not drawn)	-5%	1%
Cc1ccc(NC(=O)C(Cc2ccccc2)NS(=O)(=O)c2cccs2)cc1Cl (stereo not drawn)	-1%	13µM*
CC(C)c1c(C#N)c(N)nc(SCC(=O)c2cc3ccccc3oc2=O)c1C#N	1%	-37%
O=C(N/N=C/c1cccc([N+](=O)[O-])c1)c1cc(-c2ccc3c4c(cccc24)CC3)n[nH]1	-5%	7.9µM*
Cc1ccc(CNC(=O)Cn2ncc3c(C)n(Cc4ccc(Cl)cc4)c(C)c3c2=O)cc1	1%	-6%
Cc1c(C2=CCN(S(=O)(=O)c3ccc(Br)cc3)CC2)c2ccccc2n1C	-2%	10µM*
Clc1nc(Nc2ccccc2)nc(Nc2ccccc2)n1	-6%	-8%
O=C(c1ccc(Br)cc1)N1CCN(CCc2ccncc2)CC1	0%	-1%
CCOc1ccc(-n2c(=O)c3c(C)c(C)sc3n(CC(=O)N(CC)Cc3ccccc3)c2=O)cc1	-1%	5%
CCCCN(C)CCCNC(=O)Cn1nc(CC)n2c(cc3sc(C)cc32)c1=O	-3%	-8%
Cc1cc2oc(=O)cc(-c3ccccc3)c2c(C)c1-c1ccc(N(C)C)cc1	1%	14µM*
O=C1c2ccccc2C(=O)N1CC(=O)N1c2ccccc2Sc2ccc(C(F)(F)F)cc21	-7%	?
SMILES	Cruzain Triton	Cruzain noTriton
Cc1cccc(Nc2nnc(SCC(=O)NC3CCCc4ccccc43)s2)c1 (stereo not drawn)	-9%	-5%
Cc1cccn2c(=O)c(/C=C(\C#N)c3nc4ccccc4n3C)c(Oc3ccc(Cl)cc3)nc12	-1%	-7%
CSc1nc(NCCOCCO)c2sc3nc(-c4ccco4)c4c(c3c2n1)CCC4	7.9µM*	25%
O=C(N/N=C/c1cn(-c2ccccc2)nc1-c1cccs1)c1ccccc1F	-7%	32µM*
CS(=O)(=O)N(CC(=O)Nc1ccc2c(c1)OCCO2)Cc1ccccc1	1%	0%
CN(C)C(=O)c1nc2ccccc2s1	-1%	0%
O=C(CN1N=C(c2ccccc2)CCC1=O)NCc1ccc(F)cc1Cl	0%	7%
Cc1ccc(-n2nnc(-c3nsc(NC(=O)c4ccccc4C)n3)c2C)cc1Cl	-2%	-5%
Cc1ccc(C)c(Cn2c(C3CC(=O)N(c4ccccc4C)C3)nc3ccccc32)c1 (stereo not drawn)	-4%	30%
Cc1ccc(Cl)cc1Nc1sc(C(=O)c2ccc(F)cc2)c(N)c1S(C)(=O)=O	-12%	-27%
CCc1ccc(NCc2cc3ccc(OC)cc3n(CC(=O)Nc3ccc(C)c(Cl)c3)c2=O)cc1	-3%	25µM*
NC(N)=N/N=C/c1ccccc1	-4%	-6%
Cc1cc(C)cc(OCC(=O)Nc2ccc3c(c2)C(=O)c2ccccc2C3=O)c1	-1%	25µM*
CCCCCCC(=O)Nc1nc(C)c(-c2csc(Nc3ccccc3OC)n2)s1	4%	10µM*
COc1cc(S(=O)(=O)N2CCC(c3nc4ccccc4s3)CC2)ccc1S(=O)(=O)N1CC(C)CC(C)C1 (stereo not drawn)	4%	4µM*
Cc1nc(N)sc1-c1csc(N(C)c2ccc(O)cc2)n1	13µM*	5µM*
Cc1ccc2nc(-c3ccc(S(=O)(=O)N4CCOCC4)cc3)cn2c1	-2%	-3%
Cc1cc(N)c2ccccc2[n+]1CCCCCCCCCC[n+]1c(C)cc(N)c2ccccc21	13µM*!	?
COc1cccc(NS(=O)(=O)c2ccc3[nH]cc(C(=O)NC4CC4)c(=O)c3c2)c1	-10%	-5%
Cc1nn(-c2ccccn2)c2c1C(c1ccccc1Cl)C1=C(N2)c2ccccc2C1=O (stereo not drawn)	-2%	-14%
O=c1c2c3c(sc2n(CCN2CCCC2)c(=O)n1Cc1ccco1)CCCCC3	5%	?
Cc1cc(O)c(CN2CCN(c3ccccc3)CC2)c2oc(=O)cc(C)c12	-20%	?
O=C(Cn1nc(-c2ccc(Cl)cc2)c2ccccc2c1=O)Nc1cccc(Br)c1	-3%	-8%
Cc1ccnc(SCC(=O)Nc2oc(-c3ccccc3)c(-c3ccccc3)c2C#N)n1	-1%	?
O=S(=O)(NCC(c1cccs1)S(=O)(=O)c1ccccc1)c1ccccc1 (stereo not drawn)	-4%	3%
SMILES	Cruzain Triton	Cruzain noTriton
COc1ccc(C)cc1-n1nnc(C(=O)Nc2cccc(SC)c2)c1C	-3%	2%
CC(C)C[C@H]1COC(c2ccc(Br)cc2)=N1	-3%	4%
COC(=O)c1ccc2c(=O)n(Cc3ccco3)c(SCC(=O)Nc3ccc(C)c(Cl)c3)nc2c1	7%	6.3µM*
COc1cccc(NS(=O)(=O)c2ccc3[nH]cc(C(=O)NCCc4ccc(C)cc4)c(=O)c3c2)c1	3%	13µM*
O=C(/C=C/c1ccc(F)cc1)Nc1nc2ccccc2[nH]1	-2%	10µM*
Clc1ccc(-c2nnc(-c3ccc(Br)cc3)c(N3CCSCC3)n2)cc1	1%	20µM*
CC(=O)c1c(C)oc2ccc(NS(=O)(=O)c3ccc(C(C)C)cc3)cc12	-10%	8%
N#C/C(=C\c1ccc(-c2ccccc2Cl)o1)C(=O)Nc1nc2ccccc2s1	-5%	?
O=C(Cc1ccc(Cl)cc1)Nc1ccc2oc(-c3ccncc3)nc2c1	-1%	6%
COc1cc2ccccc2cc1C(=O)Nc1ccc2oc(-c3ccc(Cl)cc3)nc2c1	0%	-1%
CCc1ccccc1NC(=O)c1cc(-c2ccc(OC)cc2)on1	0%	-4%
O=C(COc1cc(Cl)ccc1Cl)Nc1ccc2c(c1)CCC2	-1%	25µM*
Cc1cc(C(=O)Nc2cnn(Cc3ccc(Cl)cc3Cl)c2)no1	-3%	-4%
Cc1nn2c(N)c(C#N)cnc2c1-c1ccccc1	-5%	10%
CSc1nsc(/C=C/Nc2ccc(Cl)cc2)c1C#N	-21%	?
O=S(=O)(c1ccccc1)N1CCC2(CCCN(c3cccc(-c4ccccc4)c3)C2)CC1	0%	?
